CD11b adhes enh – CD11b/CD18-fibrinogen binding enhancement. K562 CD11b/CD18 adhesion to fibrinogen, ATPlite luminescence. activation, % at 10 µM. hit rate 0.07% among 93,000;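 active means 10 µM primary screen giving 50% or more activity, confirmed by 40% or more on retest at that dose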
WNV NS2B-NS3 inh – blocks West Nile virus NS2B-NS3 protease activity; WNV NS2B-NS3 protease, fluorogenic substrate Ex360/Em465; stronger effect = lower value; z-score (no concentration beside the values); hit rate 0.18% among 65,000; AID 577; in the data active means z-score below about -3
Target sequence (P06935 1371-1501 limits assumed): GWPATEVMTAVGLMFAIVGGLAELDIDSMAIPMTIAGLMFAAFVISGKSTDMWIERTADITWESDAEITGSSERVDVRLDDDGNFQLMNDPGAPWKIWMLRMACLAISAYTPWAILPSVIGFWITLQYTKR
Target sequence (P06935 1502-1679 limits assumed): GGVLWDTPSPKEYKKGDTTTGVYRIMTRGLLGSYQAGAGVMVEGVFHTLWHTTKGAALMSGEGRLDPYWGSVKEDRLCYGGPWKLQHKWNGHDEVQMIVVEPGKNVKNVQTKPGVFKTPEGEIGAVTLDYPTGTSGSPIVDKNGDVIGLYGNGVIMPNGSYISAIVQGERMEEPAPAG
Mac1 fbg inh – CD11b/CD18-fibrinogen binding inhibition. hit rate 0.54% among 93,000. inhibition, % at 10 µM. AID 1497. K562 CD11b/CD18 adhesion to fibrinogen, ATPlite luminescence; Mn2+ added to activate the integrin;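 active means primary inhibition of 50% or more at 10 µM, then 40% or more on retest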
Large screens that a line does not name were inactive. Shown are actives, neighbours in structure and some others; about 0.6% of the full set was active somewhere.

CC(=NCCO)c1c(O)n(C)c(=O)n(C)c1=O	none
CC1(C)C(c2ccccc2)=NC(c2cccnc2)N1O (stereo not drawn)	none
OCCOCC#CCN1CCOCC1	none
Cc1ccc(C)c(C2(O)CC(C)N(C)CC2C)c1 (stereo not drawn)	none
CC1CCN(S(=O)(=O)c2ccc(NN=C(C#N)C#N)cc2)CC1	Mac1 fbg inh 98 (no result: WNV NS2B-NS3 inh)
COc1ccc(C(=O)N2CCOCC2)cc1S(=O)(=O)N1CCC(C)CC1	none
O=S(=O)(c1ccc(Cl)cc1)N1CN2CCN(C2)C1	WNV NS2B-NS3 inh -4.8
O=C1C(=O)c2ccccc2-c2ccccc21	Mac1 fbg inh 60 (no result: WNV NS2B-NS3 inh)
O=C(Oc1c(Cl)cc(Cl)c2ccccc12)N1CCCCC1	Mac1 fbg inh 56 (no result: WNV NS2B-NS3 inh)
C=CCC1(CN2CCCC2=O)C(=O)NC(=O)NC1=O	none (no result: WNV NS2B-NS3 inh)
CN1CCN(S(=O)(=O)c2ccc(Cl)nc2)CC1	none (no result: WNV NS2B-NS3 inh)
C=CCC1(CN2CCCCCC2=O)C(=O)NC(=O)NC1=O	WNV NS2B-NS3 inh -6.5
CCCCOC(=O)C1=C(N)OC2=C(C(=O)CCC2)[C@]12C(=O)N(C)c1ccccc12	none
O=C1C(c2ccccc2)=C(N2CC2)c2ccccc21	none (no result: WNV NS2B-NS3 inh)
Cc1ccc2cccc(OC(=O)N3CCCC3)c2n1	none
